# Results published in PubChem BioAssay (NCI).
# The panel holds about 79,000 compounds, 15% with a hit somewhere; the sample as a whole holds those more often. A number with no mark means an inactive call. Activity calls are given as the source filed them. Cut-off read from the data, not from the text of the source: active = growth inhibition above about 70%; inactive = the rest.
# How the values were obtained:
# [1] = NCI Yeast Anticancer Drug Screen. Data for the rad50 strain (AID 155);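 note: 0% = growth of vehicle-only cultures of the same strain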; settings: S. cerevisiae rad50 strain growth inhibition; at 50.0 µM; hits give high values
# Summary of the method: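 Inhibition values express reduced yeast growth in compound-treated cultures relative to vehicle-treated controls.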
# [2] = NCI Yeast Anticancer Drug Screen. Data for the mec2-1 strain (AID 157); settings: S. cerevisiae mec2-1 strain, at 50.0 µM, hits give high values
# Summary of the method: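 Strain: mec2-1 (DNA repair/cell cycle alteration). Compound exposure, then growth measured; inhibition expressed relative to vehicle.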
# [3] = NCI Yeast Anticancer Drug Screen. Data for the sgs1 mgt1 strain (AID 161);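 note: 0% = growth of cultures given vehicle only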; settings: S. cerevisiae sgs1 mgt1 strain, at 50.0 µM, hits give high values
# Summary of the method: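 Genetically altered yeast, compound exposure, growth inhibition relative to vehicle.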
# [4] = NCI Yeast Anticancer Drug Screen. Data for the cln2 rad14 strain (AID 165);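 note: 0% = growth equal to vehicle treated cultures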; settings: S. cerevisiae cln2 rad14 strain, at 50.0 µM, hits give high values
# Summary of the method: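 Compounds are applied to the cln2 rad14 yeast strain, and growth is then compared with that of vehicle-treated cultures to give inhibition.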
# [5] = NCI Yeast Anticancer Drug Screen. Data for the bub3 strain (AID 167); settings: S. cerevisiae bub3 mutant strain, at 50.0 µM, hits give high values
# Summary of the method: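 Steps: expose the mutant yeast strain to compound; grow alongside vehicle-treated cultures; measure growth; express inhibition against the vehicle cultures.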
# [6] = NCI Yeast Anticancer Drug Screen. Data for the mlh1 rad18 strain (AID 175); settings: S. cerevisiae mlh1 rad18 strain growth inhibition; at 50.0 µM; hits give high values
# Summary of the method: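 Read-out is yeast growth inhibition, calculated against vehicle-only controls. The compound was applied to a strain engineered with DNA damage repair alterations.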
Structure (SMILES),growth inhibition [1],growth inhibition [2] [%],growth inhibition [3],growth inhibition [4],growth inhibition [5] [%],growth inhibition [6] [%]
O=CNC1(CO)CCCCC1,-2.4%,-3.4,-7.05%,-38.8%,-18.1,7.9
CCOC(=O)/C(F)=C/c1cccc(C#N)c1,41.6%,-3.35,8.1%,24.7%,30.7,23.9
O=C(O)C(Cc1ccsc1)C(=O)O,-10.1%,1.1,-6.6%,-17%,-6.45,12.4
O=c1n(-c2ccccc2)c(=O)n2n1C1C3C4C3C2C2(F)C4C12 (stereo unspecified),-6.95%,14.3,19.9%,8.6%,7.75,9.6
C#CCNCCCn1c(=O)nc2n(-c3ccccc3)c3ccccc3nc-2c1=O,56%,19.2,27.1%,29.4%,0.55,43
CC1(C)C2(SCCS2)C(C)(C)C12SCCS2,22.9%,3.05,17.9%,3.75%,11.4,5.4
N#CC(C#N)=CN1CCCCC1,-16.2%,-4.65,-12.1%,17.6%,-6.35,-17.8
CCOC(=O)C1=CNC(C(=O)OCC)C1c1cccn1-c1ccc(Cl)cc1[N+](=O)[O-] (stereo unspecified),8.6%,16.8,10.8%,29%,3.8,40.8
CCC(C)C(=O)c1c(O)c(C/C=C(\C)CCC=C(C)C)c(O)c2c(C(O)CC)cc(=O)oc12 (stereo unspecified),21.8%,15.8,14.7%,18.1%,20.1,42.9
Cc1ncn(-c2ccccc2)c(=O)c1N=Cc1ccccc1,-13.7%,-17.1,-32.2%,-8.85%,-19.7,-10.3
CCOC(=O)c1nc2c(Cl)c3ncccc3cc2[nH]c1=O,20.6%,11.1,20.8%,-9.7%,16.1,20.4
NNC(=S)NC1CCCCC1,29.8%,-4.45,29.8%,12.2%,16.9,36
CCCCCCCCCCCCCCCC[N+](C)(C)CCN,98.9% (active),50.8,58.4%,73.4% (active),49.2,59.7
O=C(/C=C/c1ccc2c(c1)OCO2)c1cccc2ccccc12,-4.4%,-14.6,-17.4%,4.05%,-3,5
CCOC(=O)Cn1cnc2sc3c(c2c1=O)CCCC3,13.4%,21.1,30.6%,28.7%,19.4,35.9
Nc1ccccc1Br,29.6%,34.5,21.4%,-31%,12.2,20.6
O=C1Nc2ccccc2C1=Nc1cccc2ncccc12,3.35%,-7.75,-11.1%,-4.5%,8.7,15.4
CCCc1ccc(N=Cc2cc(OC)c(OC)c(OC)c2)cc1,-1.85%,13.3,13.5%,4.4%,-8,21.6
O=S1(=O)c2ccccc2NC(c2ccc3ccccc3c2)CC1c1ccccc1F (stereo unspecified),-25.3%,-28.1,-47%,4.95%,-18.4,-14.2
c1c[nH]c(C2Nc3ccccc3CO2)c1 (stereo unspecified),-11.4%,-13.2,-18.9%,-22.6%,1.3,9.85
CC(C)CCCC(C)C1CCC2C3C=C(C(=O)O)C(C)(CCC(=O)O)C3CCC12C (stereo unspecified),45%,32,42%,7.7%,-2.15,44.1

Structure (SMILES),growth inhibition [1],growth inhibition [2] [%],growth inhibition [3],growth inhibition [4],growth inhibition [5] [%],growth inhibition [6] [%]
O=C1CCCCCN1,18.5%,1.55,-9.95%,-11.3%,-5.1,18.1
CC(NNC(=S)N1CC2CCC(CC2)C1)c1cccc[n+]1[O-] (stereo unspecified),93.1% (active),37.4,92.5% (active),84.7% (active),48.8,59.6
O=C1CSC(c2ccc(Cl)cc2)N1c1ccc(-n2c(-c3ccccc3)nc3ccccc3c2=O)cc1 (stereo unspecified),-3.65%,-12.2,5.35%,-43.4%,-0.7,14.8
O=C(/C=N\O)c1ccccc1[N+](=O)[O-],-5.6%,-4.85,7.6%,-37.5%,-1.35,-19.1
Cc1cccc(C)c1NC(=O)Nc1cccc(Cl)c1,6.3%,15.6,7.7%,-0.5%,11,-0.8
CCC1(CC)C(=O)N(C(=O)c2cc(OC)c(OC)c(OC)c2)N(C(=O)c2cc(OC)c(OC)c(OC)c2)C1=O,13.2%,-0.1,-2.2%,-11%,6.75,14.8
CCCCCCCCOC(=O)C1(O)CCCCC1,14.6%,28.4,16.1%,4.2%,17.6,36.1
CN(C)c1c([N+](=O)[O-])cc2[nH]cnc2c1[N+](=O)[O-],21.2%,12.2,13.3%,-2.9%,19.4,13.7
CCC1=CC(=O)C(CC)=CC1=O,3.05%,25.2,-2.15%,-23.7%,1.95,15.6
NC(=O)N/N=C(\CC1OC(=O)c2ccccc21)c1ccc([N+](=O)[O-])cc1 (stereo unspecified),5.4%,3.85,-17.6%,3.85%,-23.9,0
Cc1ccc(NC(=O)Oc2ccc(Cl)cc2Cl)cc1NC(=O)Oc1ccc(Cl)cc1Cl,-20.1%,-1.15,-13.3%,-13.1%,-3.2,-42.7
O=NN(CCOS(=O)(=O)c1ccc(Br)cc1)C(=O)NC1CCCCC1,32%,9.25,18.6%,28.6%,-1.95,25.2
CC(C)=CCNc1ncnc2c1ncn2CCC(=O)OC(C)(C)C,-9.75%,-3.2,-3.7%,-15.9%,10.1,1.55
CCCOC(=O)/C=C/C(=O)N1CC(C)N(C(=O)/C=C/C(=O)OCCC)CC1C (stereo unspecified),3.85%,-1.25,9.6%,42.6%,-2.9,25.2
CCOC(=O)C(C(=O)OCC)C(NC(=O)Nc1cc(C(F)(F)F)ccc1OC)(C(F)(F)F)C(F)(F)F,23.1%,11.6,11.4%,3.45%,21.6,24.8
CNc1ccccc1C(=O)N/N=C\c1ccc(Cl)cc1Cl,-7.75%,-4.9,-1.3%,-2.85%,-10.1,-5.15
CCO/C(C)=N/NC(=O)c1n[nH]c2ccccc12,4.1%,-1.45,-10.6%,0.05%,-11.3,12
O=C(O)COc1ccc(C(=O)O)cc1,5.6%,-19.9,3.7%,-53.7%,-23.4,-6.15
CC1=NN(C(=O)Cc2ccccc2)C(=O)/C1=C\c1ccccc1O,-10.1%,-39,-43.2%,-5.7%,-26.2,-39.9
CCCC(C)C(O)CC (stereo unspecified),-27.1%,-28.9,7.45%,13.3%,-19.5,-10
